Test results: PubChem BioAssay (Tox21)
Several values for one entry are separate records, joined by “and”; a condition that tells them apart may be missing. Identical values can stand only once. Inconclusive results are not listed. Some structures have more than one record in an assay (separate samples or runs), and their calls can disagree. Activity calls are given as the source filed them. Unless noted, calls follow the shape of the dose curve; as a rule, active = well fitted curve in the direction sought with a large enough effect in the repeat runs; inconclusive = weak or mixed curves; inactive = no such curve, though single readings can be large; an effect the other way counts as inactive or inconclusive.

What was measured:
[1] = A CellTox Green Cytotoxicity Assay to monitor cytotoxicity in HepG2 cells - 8 hour (AID 1224890); also: nearly all actives have a fitted effect of over 45% in size; also: potency is read from the fitted curve at half-maximal effect
How it was run: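 Continuous culture of HepG2 cells with a membrane-impermeant DNA dye; rising fluorescence marks dead cells. Compound exposure lasted up to 40 h at 37 C, with reads every 8 h from 0 h.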

[2] = qHTS assay to identify small molecule antagonists of the estrogen receptor alpha (ER-alpha) signaling pathway using the BG1 cell line in the presence of 0.1 nM 17-beta-estradiol - cell viability counter screen (AID 1259241); also: nearly all actives have a fitted effect of over 40% in size
How it was run: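 In this screen, hormone-deprived VM7Luc4E2 cells were seeded at 4,000 per well, dosed with compound and 0.1 nM estradiol final, and incubated 22 hr at 37C and 5% CO2; fluorogenic live-cell protease signal reported viability.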

[3] = qHTS assay to identify small molecule antagonists of the androgen receptor (AR) signaling pathway using the MDA cell line in the presence of 0.5 nM R1881 - cell viability counter screen (AID 1259242); also: nearly all actives have a fitted effect of over 45% in size
How it was run: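 Fluorescence from CellTiter-Fluor, which reports protease activity of live cells, was read 30 min after reagent addition to MDA-kb2 cells that had been incubated 16 hr with compound and 0.5 nM R1881.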

[4] = biological target: Androgen receptor (Homo sapiens) (UniProt P10275); experiment: qHTS assay to identify small molecule antagonists of the androgen receptor (AR) signaling pathway using the MDA cell line in the presence of 0.5 nM R1881 (AID 1259243); also: nearly all actives have a fitted effect of over 50% in size; also: potency is read from the fitted curve at half-maximal effect
Chain of Androgen receptor (Homo sapiens) (P10275 whole entry, looked up): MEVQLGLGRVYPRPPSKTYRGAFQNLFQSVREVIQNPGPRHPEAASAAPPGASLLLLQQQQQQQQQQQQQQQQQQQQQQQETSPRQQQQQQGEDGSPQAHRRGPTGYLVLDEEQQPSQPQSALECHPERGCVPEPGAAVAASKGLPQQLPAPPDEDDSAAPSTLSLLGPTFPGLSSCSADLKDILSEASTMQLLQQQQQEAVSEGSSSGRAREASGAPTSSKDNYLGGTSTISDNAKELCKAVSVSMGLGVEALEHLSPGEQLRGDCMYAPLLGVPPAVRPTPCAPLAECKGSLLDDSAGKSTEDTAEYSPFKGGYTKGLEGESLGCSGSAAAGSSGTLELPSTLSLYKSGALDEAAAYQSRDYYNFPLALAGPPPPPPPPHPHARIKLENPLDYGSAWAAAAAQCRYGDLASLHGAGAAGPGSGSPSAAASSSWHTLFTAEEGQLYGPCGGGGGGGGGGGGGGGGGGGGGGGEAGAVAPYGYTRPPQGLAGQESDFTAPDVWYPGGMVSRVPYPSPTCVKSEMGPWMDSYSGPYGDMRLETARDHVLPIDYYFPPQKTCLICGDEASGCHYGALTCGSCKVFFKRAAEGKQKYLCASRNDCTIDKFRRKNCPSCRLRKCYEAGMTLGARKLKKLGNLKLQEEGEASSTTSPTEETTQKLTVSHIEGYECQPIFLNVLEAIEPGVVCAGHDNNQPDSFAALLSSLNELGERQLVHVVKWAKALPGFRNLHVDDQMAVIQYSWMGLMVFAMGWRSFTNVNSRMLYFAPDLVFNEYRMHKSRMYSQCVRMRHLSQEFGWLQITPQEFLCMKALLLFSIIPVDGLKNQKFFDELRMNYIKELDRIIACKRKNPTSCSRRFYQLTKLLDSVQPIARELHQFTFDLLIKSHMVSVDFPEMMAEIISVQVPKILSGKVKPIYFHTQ
How it was run: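 Inhibition of R1881 (0.5 nM final) induced reporter signal was measured in human MDA-kb2 cells; note the MMTV promoter also responds to GR. Exposure lasted 16 hr at 37C.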

[5] = biological target: Estrogen receptor (Homo sapiens) (UniProt P03372); experiment: qHTS assay to identify small molecule antagonists of the estrogen receptor alpha (ER-alpha) signaling pathway using the BG1 cell line in the presence of 0.1 nM 17-beta-estradiol (AID 1259244); also: nearly all actives have a fitted effect of over 50% in size; also: potency is read from the fitted curve at half-maximal effect
Chain of Estrogen receptor (Homo sapiens) (P03372 whole entry, looked up): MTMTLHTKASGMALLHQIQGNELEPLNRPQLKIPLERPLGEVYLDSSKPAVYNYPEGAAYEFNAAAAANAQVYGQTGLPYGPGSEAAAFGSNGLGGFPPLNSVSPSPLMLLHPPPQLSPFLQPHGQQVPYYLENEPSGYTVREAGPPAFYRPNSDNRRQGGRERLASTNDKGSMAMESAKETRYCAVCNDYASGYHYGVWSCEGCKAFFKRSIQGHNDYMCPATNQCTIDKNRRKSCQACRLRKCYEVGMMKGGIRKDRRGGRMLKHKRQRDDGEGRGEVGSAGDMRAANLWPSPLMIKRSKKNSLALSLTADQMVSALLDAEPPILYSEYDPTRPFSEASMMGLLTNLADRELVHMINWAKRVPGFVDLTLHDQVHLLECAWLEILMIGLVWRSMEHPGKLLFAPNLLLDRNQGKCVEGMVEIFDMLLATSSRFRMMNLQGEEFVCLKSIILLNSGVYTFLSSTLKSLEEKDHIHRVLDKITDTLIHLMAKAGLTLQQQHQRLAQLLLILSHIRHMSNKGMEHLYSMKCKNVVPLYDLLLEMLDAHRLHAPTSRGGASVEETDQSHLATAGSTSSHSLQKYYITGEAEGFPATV
How it was run: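 Quantitative high-throughput screen in VM7Luc4E2 cells: compound plus 0.1 nM E2 (final), 22 h, 37C, 5% CO2; ONE-Glo added, 30 min room temperature, luminescence measured.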

[6] = qHTS assay to identify small molecule HDAC inhibitors (AID 1259364); also: top concentration of the series differs between compounds; nearly all actives have a fitted effect of over 45% in size
How it was run: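 Endogenous HDAC class I/II activity was measured in wild-type HCT-116 cells by HDAC-Glo luminescence after 2 h compound treatment.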

[7] = qHTS assay to identify small molecule HDAC inhibitors - cell viability counter screen (AID 1259365); also: series mostly up to about 92 µM; nearly all actives have a fitted effect of over 50% in size
How it was run: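 Measured quantity is CellTiter-Glo luminescence from wild-type HCT-116 cells after compound incubation of 2hr at 37C, 5% CO2; reagent developed 30min at room temperature.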

[8] = qHTS assay to identify small molecule antagonists of the sonic hedgehog signaling (Shh) pathway - cell viability counter screen (AID 1259367); also: nearly all actives have a fitted effect of over 55% in size; also: potency is read from the fitted curve at half-maximal effect
How it was run: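 NIH/3T3-derived Gli1-Luc reporter cells, 2,000/well, plated 4 hr before compound addition, then stimulated with conditioned medium for 24 hr at 37C. Viability measured in the same wells by CellTiter-Fluor fluorescence, reagent added at 23 hr for 1 hr.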

[9] = qHTS assay to identify small molecule agonists of the sonic hedgehog signaling (Shh) pathway (AID 1259368; calls by dose curve;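 also: NIH/3T3-derived 3T3Gli1-Luc cells carrying a stable Gli1-driven firefly luciferase reporter; series mostly up to about 92 µM; nearly all actives have a fitted effect of over 15% in size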)
How it was run: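 Luminescent signal was taken as a measure of Gli1-controlled luciferase expression in stably transfected NIH/3T3-derived cells that had been treated for 24 hr with compounds delivered in DMSO.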

[10] = qHTS assay to identify small molecule antagonists of the sonic hedgehog signaling (Shh) pathway (AID 1259369; calls by dose curve; also: nearly all actives have a fitted effect of over 45% in size; also: potency is read from the fitted curve at half-maximal effect)
How it was run: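 Screening used 3T3Gli1-Luc cells at 2,000 per well, compounds delivered in DMSO, and conditioned medium as agonist stimulus; plates incubated 24hr at 37 C and 5% CO2 before a 30min luciferase step.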

[11] = qHTS assay to identify small molecule agonists of the androgen receptor (AR) signaling pathway in the presence of an antagonist - cell viability counter screen (AID 1259379);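 also: MDA-kb2 human breast cancer cells carrying an MMTV luciferase reporter; series mostly up to about 92 µM; nearly all actives have a fitted effect of over 25% in size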
How it was run: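 In MDA-kb2 cells (human breast carcinoma, MMTV-luciferase), compounds at 15 concentrations plus 3.0uM nilutamide; 16 hr, 37C, 0% CO2; CellTiter-Fluor fluorescence read for viability.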

[12] = qHTS assay to identify small molecule agonists of the estrogen receptor beta (ER-beta) signaling pathway - cell viability counter screen (AID 1259380); also: nearly all actives have a fitted effect of over 30% in size; also: potency is read from the fitted curve at half-maximal effect
How it was run: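 Viability of ER-beta-UAS-bla HEK293T cells was determined by CellTiter-Glo luminescence following 16 hr treatment with test compounds at 37C.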

[13] = biological target: Androgen receptor (Homo sapiens) (UniProt P10275); experiment: qHTS assay to identify small molecule agonists of the androgen receptor (AR) signaling pathway in the presence of an antagonist (AID 1259381; calls by dose curve; also: nearly all actives have a fitted effect of over 15% in size; also: potency is read from the fitted curve at half-maximal effect)
How it was run: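 Here, 15-concentration compound series were pin-transferred onto MDA-kb2 MMTV-luciferase cells already dosed with nilutamide (3.0uM final). After 16hr at 37C, ONE-Glo was added and luminescence read 30min later at room temperature.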

[14] = qHTS assay to identify small molecule antagonists of the estrogen receptor beta (ER-beta) signaling pathway - cell viability counter screen (AID 1259382); also: nearly all actives have a fitted effect of over 55% in size; also: potency is read from the fitted curve at half-maximal effect
How it was run: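 Tox21 10K library tested in qHTS format on ER-beta-bla HEK293T cells stimulated with 1nM E2; 16 hr treatment at 37C. Same-well CellTiter-Glo luminescence served as the cell viability measure.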

[15] = biological target: Estrogen receptor (Homo sapiens) (UniProt P03372); experiment: qHTS assay to identify small molecule agonists of the estrogen receptor alpha (ER-alpha) signaling pathway in the presence of an antagonist (AID 1259383; calls by dose curve; also: nearly all actives have a fitted effect of over 15% in size; also: potency is read from the fitted curve at half-maximal effect; as to activation: top concentration of the series differs between compounds)
How it was run: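 In VM7Luc4E2 cells, 4,000 per well, compounds at 15 concentrations were co-incubated 22hr at 37C with 10.0nM final ICI-182,780. Luminescence from the stably transfected 4×ERE-luciferase reporter was recorded 30min after ONE-Glo addition.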

[16] = qHTS assay to identify small molecule agonists or antagonists of the thyroid stimulating hormone receptor (TSHR) signaling pathway - wild type cell line counter screen (AID 1259384; calls by dose curve)
How it was run: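 Wild-type Hek293 cells, 800/well, 18 h at 37C, then compound with Ro20-1724 for 30 min RT. cAMP by HTRF (cAMP-d2/anti-cAMP cryptate), 1 h RT, fluorescence read. 15 concentrations, triplicates.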

[17] = qHTS assay to identify small molecule agonists of the sonic hedgehog signaling (Shh) pathway - cell viability counter screen (AID 1259366); also: nearly all actives have a fitted effect of over 50% in size; also: potency is read from the fitted curve at half-maximal effect
How it was run: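 In quantitative high-throughput format, 3T3 Gli1-Luc cells were exposed to compounds for 24hr and multiplexed for viability using CellTiter-Fluor, incubated 1hr at 37C before the fluorescence read.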

[18] = biological target: Estrogen receptor beta (Homo sapiens) (UniProt Q92731); experiment: qHTS assay to identify small molecule antagonists of the estrogen receptor beta (ER-beta) signaling pathway (AID 1259378; active = well fitted inhibition curve with a large enough effect in the signal ratio in the repeat runs, not every such curve was filed as active; the % refers to the signal ratio; also: potency is read from the fitted curve at half-maximal effect)
Chain of Estrogen receptor beta (Homo sapiens) (Q92731 whole entry, looked up): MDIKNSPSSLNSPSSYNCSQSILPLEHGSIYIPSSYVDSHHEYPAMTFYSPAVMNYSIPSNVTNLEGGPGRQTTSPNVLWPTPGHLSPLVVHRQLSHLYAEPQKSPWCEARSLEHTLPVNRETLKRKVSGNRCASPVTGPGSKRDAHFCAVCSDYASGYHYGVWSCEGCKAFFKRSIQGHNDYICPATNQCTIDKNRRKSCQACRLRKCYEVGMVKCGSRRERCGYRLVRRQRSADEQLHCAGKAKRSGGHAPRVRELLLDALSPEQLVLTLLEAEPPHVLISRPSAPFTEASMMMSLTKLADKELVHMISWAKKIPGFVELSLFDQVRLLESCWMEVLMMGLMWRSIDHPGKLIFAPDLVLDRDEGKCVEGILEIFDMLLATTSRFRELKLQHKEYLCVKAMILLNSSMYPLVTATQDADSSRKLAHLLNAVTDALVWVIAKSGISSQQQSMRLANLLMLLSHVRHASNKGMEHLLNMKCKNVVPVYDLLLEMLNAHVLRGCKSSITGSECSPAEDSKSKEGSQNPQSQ
How it was run: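 ER-beta-UAS-bla HEK293T cells in 2% charcoal-stripped FBS medium treated with compound plus 1nM final 17-beta-estradiol for 16 hr at 37C. Beta-lactamase reporter read by FRET substrate fluorescence after 2 hours at room temperature.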

[19] = qHTS assay to identify small molecule phospholipidosis (PLD) inducers (AID 1259344; active = well fitted curve in the direction sought with a large enough effect; an effect the other way counts as inactive or inconclusive)
How it was run: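 HepG2 cells, 900/well, treated with compound plus LipidTOX Red for 24 h at 37 C; amiodarone positive and DMSO negative controls. Fixed with paraformaldehyde/Hoechst, then high-content imaging scored LipidTOX pit count and integrated intensity per well and per cell.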

[20] = biological target: Estrogen receptor beta (Homo sapiens) (UniProt Q92731); experiment: qHTS assay to identify small molecule agonists of the estrogen receptor beta (ER-beta) signaling pathway (AID 1259377; active = well fitted activation curve with a large enough effect in the signal ratio in the repeat runs, not every such curve was filed as active; the % refers to the signal ratio)
How it was run: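 Reporter cells (HEK293T, ER-beta-UAS-bla) receive compounds or DMSO after a 6 hr pre-incubation. They then incubate 16 hr at 37C/5% CO2, and fluorescence from LiveBLAzer B/G substrate is measured after 2 hours at room temperature.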

Measured: Potency

CCC(=O)O[C@H]1CC[C@H]2[C@@H]3CCC4=CC(=O)CC[C@]4(C)[C@H]3CC[C@]12C
61.1 µM (active) and inactive: [14]
active: [1] 43.6 µM | [10] 30.6 µM and 18.8 µM | [12] 68.6 µM | [13] 48.6 nM and 47.3 nM | [15] 7.7 µM and 9.44 µM
not listed: [17] | [18] | [19] | [20]
inactive: all other assays above

O=S(=O)(Oc1ccc(Cl)cc1)c1ccc(Cl)cc1
not listed: [4] | [13] | [14] | [19] | [20]
inactive: all other assays above

C[C@]12CCC(=O)C(O)=C1CC[C@@H]1[C@@H]2CC[C@]2(C)C(=O)CC[C@@H]12
active: [12] 24.3 µM
not listed: [4] | [10] | [13] | [16] | [18] | [19] | [20]
inactive: all other assays above

CC1(C)C(C=C(Cl)Cl)C1C(=O)OC(C#N)c1cccc(Oc2ccccc2)c1 (stereo unspecified)
not listed: [4] | [13] | [20]
inactive: all other assays above

NNC(N)=S
active: [17] 45 µM | [8] 20.1 µM and 61.1 µM | [10] 8.97 µM and 12.2 µM | [18] 11.3 µM and 30.6 µM | [12] 31.8 µM
63.5 µM (active) and inactive: [5]
not listed: [4] | [13] | [14] | [19]
inactive: all other assays above

Nc1c(Cl)cc([N+](=O)[O-])cc1Cl
inactive and 27.3 µM (active): [5]
active: [4] 6.9 µM and 27.3 µM | [12] 61.5 µM and 27.3 µM
not listed: [6] | [14] | [16] | [19] | [20]
inactive: all other assays above

CC(C)=CC1C(C(=O)OCc2coc(Cc3ccccc3)c2)C1(C)C (stereo unspecified)
active: [10] 24.4 µM and 30.6 µM
not listed: [4] | [12] | [13] | [14] | [18] | [19] | [20]
inactive: all other assays above

CCCCCCCCOC(=O)c1ccccc1C(=O)OCCCCCCCC
not listed: [20]
inactive: all other assays above

COP(=O)(OC)OC
61.6 µM (active) and inactive: [4]
not listed: [18] | [19] | [20]
inactive: all other assays above

O=C1C=CC(=O)C=C1
not listed: [4] | [5] | [6] | [13] | [15] | [19] | [20]
inactive: all other assays above

CCCCC(CC)COC(=O)c1ccc(C(=O)OCC(CC)CCCC)c(C(=O)OCC(CC)CCCC)c1 (stereo unspecified)
not listed: [3] | [5] | [14] | [15] | [18] | [19] | [20]
inactive: all other assays above

O=Cc1ccco1
not listed: [4] | [5] | [6] | [13] | [15] | [18] | [20]
inactive: all other assays above

CC(C)(c1cc(Cl)c(O)c(Cl)c1)c1cc(Cl)c(O)c(Cl)c1
active: [10] 30.6 µM and 34.4 µM
not listed: [4] | [5] | [6] | [13] | [15] | [18] | [19] | [20]
inactive: all other assays above

Oc1cc(Cl)ccc1Cl
not listed: [4] | [5] | [13] | [15] | [18] | [19] | [20]
inactive: all other assays above

S=C1NCCN1
inactive: [1] | [2] | [3] | [7] | [17] | [8] | [9] | [10] | [11] | [12] | [16]

N#Cc1cc(Br)c(O)c(Br)c1
active: [4] 61.1 µM and 46.8 µM | [5] 61.1 µM and 41.7 µM | [10] 15.3 µM and 7.41 µM
not listed: [3] | [6] | [18] | [19] | [20]
inactive: all other assays above
